Measured values published in article PMC4336329 (PLoS ONE, 2015).
Screen size: about 310,000 compounds; about 2,200 (0.71%) showed an effect of 50% or more. Effects have a minus sign here. This is one part of a sample in which strong results are shown more often than they occur.

Target: human ether-à-go-go-related gene (hERG) potassium channel (human, UniProt Q12809)
Assay: primary screen, population patch clamp on CHO cells stably expressing hERG; higher = less effect of the substance

human ether-à-go-go-related gene (hERG) potassium channel, sequence (Q12809 whole entry, looked up): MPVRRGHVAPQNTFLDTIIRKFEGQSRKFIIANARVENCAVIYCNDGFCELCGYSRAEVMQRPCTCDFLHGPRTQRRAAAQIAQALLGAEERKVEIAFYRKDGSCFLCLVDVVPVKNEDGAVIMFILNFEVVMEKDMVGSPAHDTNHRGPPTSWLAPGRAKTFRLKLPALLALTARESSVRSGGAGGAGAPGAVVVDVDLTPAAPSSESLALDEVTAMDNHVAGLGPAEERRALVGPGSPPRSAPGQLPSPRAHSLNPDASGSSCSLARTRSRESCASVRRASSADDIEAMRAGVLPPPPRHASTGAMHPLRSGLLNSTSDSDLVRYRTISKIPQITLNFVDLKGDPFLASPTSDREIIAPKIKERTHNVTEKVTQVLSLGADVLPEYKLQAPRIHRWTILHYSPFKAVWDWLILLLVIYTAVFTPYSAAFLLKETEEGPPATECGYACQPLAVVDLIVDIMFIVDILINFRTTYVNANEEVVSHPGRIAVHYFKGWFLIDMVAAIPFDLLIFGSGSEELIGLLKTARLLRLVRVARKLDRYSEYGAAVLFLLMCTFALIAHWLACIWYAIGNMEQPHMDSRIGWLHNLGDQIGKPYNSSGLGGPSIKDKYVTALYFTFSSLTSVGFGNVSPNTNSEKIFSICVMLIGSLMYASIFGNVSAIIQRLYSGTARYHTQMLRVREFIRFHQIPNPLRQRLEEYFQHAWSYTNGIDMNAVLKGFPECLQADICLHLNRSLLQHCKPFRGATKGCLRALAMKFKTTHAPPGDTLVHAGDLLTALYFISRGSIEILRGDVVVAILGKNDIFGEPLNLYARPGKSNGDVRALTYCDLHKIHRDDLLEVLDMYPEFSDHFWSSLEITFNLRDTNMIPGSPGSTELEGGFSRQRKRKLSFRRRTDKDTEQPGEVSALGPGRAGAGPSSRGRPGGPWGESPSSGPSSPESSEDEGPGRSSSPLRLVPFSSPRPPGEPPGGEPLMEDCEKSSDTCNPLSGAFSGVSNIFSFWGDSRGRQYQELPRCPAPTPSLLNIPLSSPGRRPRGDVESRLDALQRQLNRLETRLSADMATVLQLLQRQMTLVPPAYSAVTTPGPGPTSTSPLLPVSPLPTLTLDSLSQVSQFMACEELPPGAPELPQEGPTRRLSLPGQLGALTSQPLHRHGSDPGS

| Compound | hERG current change (%, negative = inhibition) at 1uM [%] |
| --- | --- |
| COc1ccccc1Nc1nc(N)nc(CN(C)C2CCCCC2)n1 | -11.7 |
| O=C(c1cccs1)N1CCCC(N2CCN(c3cccc(C(F)(F)F)c3)CC2)C1 (stereo not drawn) | -8.83 |
| COC(=O)C1=C(c2ccc(F)cc2OCc2ccccc2)C[C@@H]2CC[C@H]1N2C(=O)NCc1ccc(Cl)cc1 | 14.6 |
| CCN(CC)S(=O)(=O)c1cccc(C(=O)Oc2cccc(NC(=O)c3cccs3)c2)c1 | 7.05 |
| Cc1[nH]c2ccccc2c1-c1ccc(Cl)nn1 | 13.8 |
| CCN(CC(=O)Nc1ccc(NC(C)=O)cc1)C(=O)CSc1nnc(-c2ccco2)n1CC | 16.2 |
| Cc1ccccc1C(=O)Nc1c(C(=O)N(CCN(C)C)Cc2ccco2)oc2ccccc12 | -81.1 |
| c1csc(CNc2nc3ccccc3n2CCN2CCOCC2)c1 | -9.4 |
| COC(=O)c1cc(OC)c(OC)cc1NC(=O)C(C)c1ccc([N+](=O)[O-])cc1 (stereo not drawn) | 8.84 |
| CCN1CCCC1CNc1ncnc2c1[nH]c1ccc(F)cc12 (stereo not drawn) | -81.4 |
| O=C(CN1CCC(n2cnc3cc(F)ccc32)CC1)Nc1ccccc1Br | -23.5 |
| CCN(CC(=O)Nc1ccc(NC(C)=O)cc1)C(=O)COc1ccc(C(=O)c2ccccc2)cc1 | 10.3 |
| C=CCOC(=O)C1=C[C@H](c2ccc(C(F)(F)F)cc2)C[C@H](OCCCCO)O1 | 9.6 |
| O=C1N(C2CCCC2)C[C@@H]2C[C@@H](c3cccn3-c3nccs3)N3CCC[C@@]123 | -60.3 |
| CCN(Cc1ccncc1)C(=O)c1cc(COc2c(C)cccc2C)on1 | -63.1 |
| CC(C)(C)NCCOc1ccc2ccccc2c1 | 14.6 |
| COc1ccc(N(CC(=O)NC2CCCCC2)S(=O)(=O)c2c(C)[nH]c(=O)[nH]c2=O)cc1 | 15.2 |
| CCN1CCN(C(CNS(=O)(=O)c2ccc(OC)c(C)c2)c2cccnc2)CC1 (stereo not drawn) | -27.5 |
| Cc1nc2ccccn2c1CN(C)C(=O)C1CCC(=O)N(Cc2cccc(F)c2)C1 (stereo not drawn) | -58 |

| Compound | hERG current change (%, negative = inhibition) at 1uM [%] |
| --- | --- |
| CCOCCCN(C)C1CCN(C(=O)c2oc3ccccc3c2NC(=O)Cc2ccc([N+](=O)[O-])cc2)CC1 | -89.1 |
| COc1ccc(C(=O)NC2CC2)cc1OC1CCN(Cc2cc(C)cc(C)c2)CC1 | -57.7 |
| CC(Nc1nc(N2CCN(CCO)CC2)nc2ccccc12)c1ccccc1 (stereo not drawn) | -25.9 |
| CCCN1CCC(=O)N([C@H](CSc2ccccc2)c2ccccc2)CC1 | -82.2 |
| CCN(CC)c1ccc(C2NC(=O)NC(C)=C2C(=O)Nc2ccccc2)cc1 (stereo not drawn) | 17.3 |
| O=C(COC(=O)C12CC3CC(CC(O)(C3)C1)C2)Nc1ccc(Cl)cc1F | -1.56 |
| COc1ccc2c(CN3CC=C(c4ccccc4)CC3)cc(=O)oc2c1 | 13.1 |
| CC1(c2nnc(-c3cccc(Cl)c3)o2)CC(c2cccc([N+](=O)[O-])c2)=NO1 (stereo not drawn) | 16.3 |
| COc1ccccc1NC(=S)NC(NC(=O)c1ccco1)C(Cl)(Cl)Cl (stereo not drawn) | 4.44 |
| O=C(c1cc(-c2ccncc2)nc2ccccc12)N1CCN(c2ccccn2)CC1 | -64 |
| CC(=O)Nc1ccc(S(=O)(=O)NCCC(=O)OCC(=O)c2ccccc2)cc1 | 6.41 |
| CC(C)CCn1nnnc1C(c1ccccc1)N1CCN(C)CC1 (stereo not drawn) | 9.6 |
| CSCCC1NC(=O)N(CC(=O)Nc2cc(C)on2)C1=O (stereo not drawn) | 9.03 |
| CCN1CCN(c2nc(-c3ccccc3)nc3ccccc23)CC1 | -30.4 |
| COc1ccc(-c2nsc(SCC(=O)Nc3ccc4c(c3)OCO4)n2)cc1 | 15 |
| CCCCN(C)CCCNC(=O)c1cc(-c2cccnc2)nc2ccccc12 | -20.2 |
| COc1ccc(CCNC(=O)COC(=O)/C=C/c2cccs2)cc1OC | 11.7 |
| COc1c(Cl)cc(Cl)cc1CNCCNCC(C)O.Cl (stereo not drawn) | 5.98 |
| COc1ccccc1N1CCN(Cc2ccc(Br)cc2)CC1.O=C(O)C(=O)O | -6.63 |

| Compound | hERG current change (%, negative = inhibition) at 1uM [%] |
| --- | --- |
| CCOC(=O)Cc1csc(NC(=O)/C=C\c2ccccc2Cl)n1 | 7.16 |
| Cc1ccc(C(=O)N/C(=C\c2cn(C)c3ccccc23)C(=O)NCCCn2ccnc2)cc1 | 13.5 |
| CCOC(=O)c1cc2c(=O)n3cccc(C)c3nc2n(CCOC)c1=NC(C)=O | 8.92 |
| O=C(O)c1ccc2c(=O)[nH]c(CN3CCOCC3)nc2c1 | 15.6 |
| COc1ccc(-c2nsc(SCC(=O)Nc3cc(C)on3)n2)cc1 | 11.9 |
| Cc1ccc(C(=O)Oc2ccc(Cl)c3cccnc23)cc1[N+](=O)[O-] | 15 |
| C=CCNC(=O)c1ccccc1NS(=O)(=O)c1ccc(SC)cc1 | 10.5 |
| O=C(NCCc1ccccc1)C1CC(=O)N(c2ccc3c(c2)OCCO3)C1 (stereo not drawn) | 7.34 |
| CCC(C)N(CCNC(=O)CC1Oc2ccc(C)cc2NC1=O)C1CCCCC1 (stereo not drawn) | -58.1 |
| CCOCCn1c(=O)c2c(nc3n2CC(C)CN3Cc2ccccc2)n(C)c1=O (stereo not drawn) | -14.4 |
| COc1ccc(C(=O)N2CCN(CCNC(=O)C(=O)Nc3ccc(Br)cc3)CC2)cc1 | -25.2 |
| Oc1cnn(-c2ccccc2)c1 | 5.96 |
| COc1ccc(C(=O)N2CCN(C3CCC(c4ccccc4)CC3)CC2)cc1OC (stereo not drawn) | -60.4 |
| CCOc1ccc(CC(=O)NNC(=S)NC2CCCCC2)cc1OCC | 7.2 |
| CCOc1ccc(-c2cn3ccccc3n2)cc1 | -1.48 |
| CCC1CCCCN1CCCNC(=O)c1cn(C)c2ccc(S(=O)(=O)N(C)C3CCCCC3)cc2c1=O (stereo not drawn) | -2.04 |
| O=C(O)C(=O)O.c1ccc(CCN(Cc2ccccc2)C2CCN(C3CCCC3)CC2)cc1 | -68.9 |
| COc1ccc(NC(=O)CN2CC(c3ccccc3)CC2=O)cc1OC (stereo not drawn) | 12.3 |
| O=C(OCC(=O)N1CCCC1)c1c2c(nc3ccccc13)CCCCC2 | 9.48 |
